# From PubChem
# MITF primary: human MITF inhibition, primary screen; AlphaScreen MITF homodimerization, bead proximity signal; inhibition, % at 2.6 µM; actives 0.91% (n = 650,000); in the data active = inhibition above about 50%;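 also: 0% = vehicle wells with protein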
# Target sequence (O75030 whole entry, looked up): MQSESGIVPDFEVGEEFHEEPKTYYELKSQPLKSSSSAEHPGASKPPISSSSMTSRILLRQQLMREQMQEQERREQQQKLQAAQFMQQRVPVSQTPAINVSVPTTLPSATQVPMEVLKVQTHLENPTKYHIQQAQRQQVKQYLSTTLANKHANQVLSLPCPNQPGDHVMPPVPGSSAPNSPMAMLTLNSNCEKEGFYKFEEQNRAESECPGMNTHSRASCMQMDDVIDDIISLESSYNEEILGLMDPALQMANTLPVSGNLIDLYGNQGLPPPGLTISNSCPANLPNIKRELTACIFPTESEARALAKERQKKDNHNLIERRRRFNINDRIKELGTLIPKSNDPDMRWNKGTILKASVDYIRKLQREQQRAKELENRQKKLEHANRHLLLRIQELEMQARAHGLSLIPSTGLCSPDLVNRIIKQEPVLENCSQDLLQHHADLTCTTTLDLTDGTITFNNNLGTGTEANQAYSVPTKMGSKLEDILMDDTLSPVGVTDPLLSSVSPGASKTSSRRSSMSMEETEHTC
# FBW7 act: human FBW7 E3 ligase activation, primary screen | AID 1259310 | Q969H0 | normalized activity (activation), % at 26.1 µM | AlphaScreen FBW7–phospho-cyclin E peptide binding, activator screen | actives 0.13% (n = 650,000); in the data active = normalized activity above about 1.9%;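 also: purified mutant Fbw7 with reduced substrate affinity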
# TEAD-YAP block: TEAD-YAP interaction inhibition; HEK-TIYL cells, TEAD-Gal4/YAP UAS-luciferase luminescence; inhibition, % at 9.12 µM; actives 1.4% (n = 640,000); AID 1259422; in the data active = inhibition above about 32%;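 also: 0% = median of test compound wells and 100% = reference inhibitor wells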
# GPR151 activ: activators of human GPR151; Q8TDV0; PathHunter beta-arrestin GPR151 cells, luminescence; activation, % at 11.2 µM; actives 1% (n = 650,000); AID 1508602; in the data active = activation above about 4.9%;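 also: 0% = median of compound wells and 100% = cells with positive control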
# MITF confirm: confirmation of human MITF inhibitors; AlphaScreen MITF homodimerization, biotin/His-MITF beads; shares compounds with MITF primary; inhibition, % at 2.6 µM; AID 1259372; actives 16% (n = 4,700);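 active = inhibition above a cutoff derived from the DMSO control wells, cut at about 28% in these data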;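 also: 0% = MITF dimer wells with DMSO only; inhibitors lower the bead chemiluminescence by keeping MITF from dimerizing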
# AlphaScreen DR: counter-screen: compounds optically interfering with AlphaScreen | shares compounds with MITF primary | actives 6% (n = 480) | AlphaScreen optical interference counterscreen, cell-free | IC50, µM; call rule not given here
# AlphaScreen intf2: optically interferes with AlphaScreen signal; shares compounds with MITF primary; LysRS AlphaScreen counterscreen, signal interference, triplicate; inhibition, % at 2.6 µM; actives 7.6% (n = 4,700);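 active = inhibition above a cutoff derived from the DMSO control wells, cut at about 30% in these data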
# Starred values were filed as active, the others as inactive; · = not tested or not shown. Compounds with a hit are over-represented: about 3.4% of the library has one in this group of screens.
SMILES,MITF primary,FBW7 act,TEAD-YAP block,GPR151 activ,MITF confirm,AlphaScreen intf2,others
O=C1CCCC2=C1C(c1cccc3ccccc13)n1ncnc1N2 (configuration not stated),-3,0,1,-2,·,·,
CCN(CC)c1ccc(C(c2c(C)[nH][nH]c2=O)c2c(C)[nH][nH]c2=O)cc1,77*,-1,10,0,71*,-2,
COc1ccccc1NC(=O)c1ccc(SCC(=O)NCc2ccccc2)c([N+](=O)[O-])c1,1,0,3,0,·,·,
CCn1ccnc1CN(C)C(=O)CC1C(=O)NCCN1Cc1ccc(F)cc1 (configuration not stated),3,0,-7,2,·,·,
CCC(CC)C(=O)Nc1cccc(I)c1,-3,0,-5,-1,·,·,
Cc1ccc(N(CCCCN2C(=O)c3ccccc3C2=O)C(=O)c2ccc([N+](=O)[O-])cc2)cc1,64*,0,-2,-1,5,15,
Nc1ccc(NC(=O)c2ccc(C(=O)Nc3ccc(N)cc3N)cc2)c(N)c1,14,0,2,0,·,·,
O=C(N/N=C/c1cc([N+](=O)[O-])ccc1O)C(=O)Nc1ccccc1OC(F)(F)C(F)F,2,0,8,-1,·,·,
CCCCOC(=O)c1ccc(NC(=O)CSc2nnc(-c3ccco3)n2-c2ccccc2)cc1,-8,0,11,1,·,·,
Cc1[nH][nH]c(=O)c1C(c1ccc([N+](=O)[O-])o1)c1c(C)[nH][nH]c1=O,59*,-1,4,0,28*,-1,AlphaScreen DR=>6.5
c1ccc(CN2CCC(Nc3ncnc4nc(Nc5ccc(N6CCOCC6)cc5)[nH]c34)CC2)cc1,9,0,3,0,·,·,
CN1c2ccccc2N(C)C1c1cccc(O)c1,5,0,2,0,·,·,
COc1ccc(-c2cnnc(N/N=C/c3ccc(OC)cc3OC)n2)cc1,4,0,-7,2,·,·,
CCOC(=O)c1cnn(-c2ccccc2)c1NC(=O)Cc1ccc(F)cc1,7,0,-6,-1,·,·,
CC(C(=O)N/N=C/c1ccccc1O)n1nnc2ccccc21 (configuration not stated),29,0,3,-1,·,·,
COc1ccc(CCN=C(C)C2=C(O)C(c3ccccc3)OC2=O)cc1OC (configuration not stated),74*,0,12,-1,4,7,
C=CCc1cc(C)ccc1OCCOCCN1CCN(C)CC1,60*,0,3,1,-7,-7,
COc1ccc(C2C(C(=O)OC(C)C)=C(C)N=c3s/c(=C\c4ccc(Br)o4)c(=O)n32)cc1 (configuration not stated),16,1,-1,-2,·,·,
COc1cccc(OC)c1C(=O)N1CCN(Cc2ccco2)CC1,61*,0,7,1,-5,-9,
NC(=O)c1sc2nc3c(c(-c4ccco4)c2c1N)CC/C3=C\c1ccco1,117*,0,1,-2,110*,90*,
c1ccc2sc(CN3CCc4nnc(C5CCCO5)n4CC3)nc2c1 (configuration not stated),9,0,-6,2,·,·,
Cc1cc(C)n(CCNC(=O)c2ccc(CN3CCC(C)CC3)[nH]c2=O)n1,1,0,-1,1,·,·,
CCOc1ccc(/C=C2\NC(=S)N(C)C2=O)c(OCC)c1,11,0,10,0,·,·,
c1csc(C2=NNC(c3ccncc3)=Nc3ccccc32)c1,71*,0,9,1,10,16,
CCN1CCN(CCCOc2cc(C)c(Cl)cc2C)CC1,64*,0,2,-1,3,11,
SMILES,MITF primary,FBW7 act,TEAD-YAP block,GPR151 activ,MITF confirm,AlphaScreen intf2,others
CCN(CCN(C)C)Cc1cccc(Cl)c1Cl,75*,0,4,-1,-4,0,
CC(=O)Nc1ccc(Nc2nc(Nc3nccc4ccccc34)ncc2C)cc1,3,0,8,0,·,·,
Cc1ccc(S(=O)(=O)C(CNC(=O)c2ccco2)c2cccs2)cc1 (configuration not stated),95*,1,-5,1,83*,5,AlphaScreen DR=>6.6
O=C(NC(=S)Nc1ncccn1)c1cc2ccccc2oc1=O,2,0,-8,-1,·,·,
O=Cc1ccc(OCCCN2CCN(Cc3ccccc3)CC2)cc1,57*,0,10,0,6,10,
Cc1nn(C)c(C)c1CN(C)C(=O)c1cnn2c(C(F)(F)F)cc(-c3ccccc3)nc12,-5,0,-4,0,·,·,
NC(=O)c1ccc2nc(-c3cccs3)sc2c1,73*,0,33*,-8,60*,6,AlphaScreen DR=>6.2
Cc1cc(NC(=O)C2CCN(C(=O)c3ccc(-n4cccc4)cc3)CC2)no1,51*,0,-5,0,47*,10,AlphaScreen DR=>6.5
COc1cccc(C(=O)N2CCN(Cc3ccccc3C(F)(F)F)CC2)c1,71*,0,-9,1,12,11,
CC(O)(CNCCN1CCOCC1)COc1ccc(Cl)cc1 (configuration not stated),55*,0,8,1,73*,0,AlphaScreen DR=>6.3
CCc1ccc(CN2CCN(Cc3cccc(OC)c3OC)CC2)cc1,64*,0,-5,-1,8,15,
O=C1CCCN1CCCNc1nc(NCCCN2CCCC2=O)c2ncn(CCN3CCCC3=O)c2n1,10,0,-9,-2,·,·,
CN1[C@@H](C(=O)Nc2cc(Cl)ccc2O)C[C@@H](c2cccs2)NS1(=O)=O,70*,0,14,0,9,6,
Cc1sc(NC(=O)c2ccc(Cl)s2)c(C(N)=O)c1C,-6,0,-61,-1,·,·,
O=S(=O)(N=S(=O)(/C=C/c1ccccc1)c1ccccc1)c1ccccc1 (configuration not stated),84*,0,35*,0,28*,9,AlphaScreen DR=>5.4
COC(=O)c1ccc(C2C(C#N)=C(N)Oc3n[nH]c(-c4ccncc4)c32)cc1 (configuration not stated),-2,-1,0,-1,·,·,
O=[N+]([O-])c1ccc(OCCCN2CCCCCC2)cc1,30,0,7,0,·,·,
COc1ccc(C(=O)OCC(=O)c2ccc([N+](=O)[O-])cc2)cc1,1,0,5,0,·,·,
COc1cccc(OC)c1OCCCCN1CCCC1,52*,1,6,0,-8,-10,
CC1CN(CC(=O)N(C)CC2CCCCO2)Cc2cc(Cl)ccc2O1 (configuration not stated),55*,0,5,2,-4,-1,
COc1ccc(C(=O)N2CCN(C3CCC(c4ccccc4)CC3)CC2)cc1 (configuration not stated),56*,0,3,-1,14,16,
COC(=O)c1ccc(CN2CCN(Cc3nc4ccccc4[nH]3)CC2)o1,73*,0,3,5,4,21,
COc1ccc(OCC(=O)Nc2ccc(O)c(-c3nc4ccccc4o3)c2)cc1,-3,0,2,0,·,·,
C(=N\Nc1nn[nH]n1)/c1ccc2c(c1)OCO2,2,0,-11,0,·,·,
